Laboratory results published in PubChem BioAssay (EPA / NIEHS).
Results filed as inconclusive are left out. The source made the active and inactive calls. The calls were made as follows, unless noted: active = hit-call score of the fitted dose curve at least 0.9, where 1 is the maximum; inactive = score below 0.9.

Columns and labels:
[1] = CCTE_Shafer_MEA_acute_spike_number: CCTE's Neural Acute Assay for Total Number of Spikes, Shafer Lab (AID 2284008);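 as to AC50: curve fitted for decrease in spike count so AC50 reflects inhibitors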
Procedure, shortened: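 Rat primary cortical neurons on 48-well MEA plates, DIV 13 or 15, at 37 C. 40 min baseline then 40 min with compound (0.03-40 uM); spikes detected at 8x rms noise, expressed as percent change from baseline.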

[2] = CCTE_Shafer_MEA_acute_firing_rate_mean: CCTE's Neural Acute Assay for Mean Firing Rate, Shafer Lab (AID 2284009);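 also: analyzed for loss of signal so actives lower firing rate relative to DMSO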
Procedure, shortened: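 Rat cortical neuron cultures matured to DIV 13 or 15, equilibrated 20 min at 37 C, then recorded 40 min for baseline. Compound (0.03-40 uM) added and a further 40 min recorded; percent change in mean firing rate calculated per well.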

[3] = CCTE_Harrill_HTTr_Viability_MCF7: CCTE's 6-hour Cell Viability Assessment for the High-Throughput Transcriptomics (HTTr) Platform, in MCF-7 cells cultured in DMEM + 10% fetal bovine serum, Harrill Lab (AID 2284010)
Procedure, shortened: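 Eight-point concentration series, six-hour exposure. Propidium iodide exclusion imaged to assess membrane integrity as a cytotoxicity readout; bidirectional fitting was done with DMSO as negative control and activity baseline.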

[4] = CCTE_Harrill_HTTr_CellCount_MCF7: CCTE's Cell Proliferation Assessment for the High-Throughput Transcriptomics (HTTr) Platform, Harrill Lab (AID 2284012; active = hit-call score of the fitted dose curve at least 0.9, where 1 is the maximum;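 also: count of Hoechst-stained nuclei per well by high-content imaging in MCF-7 cells; cells exposed to compound for six hours; intended direction is loss of nuclei count meaning fewer cells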)
Procedure, shortened: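 For this full-screen endpoint, MCF-7 cultures received eight compound dilutions for six hours. Well nuclei counts from Hoechst imaging were analyzed relative to DMSO.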

[5] = CCTE_Shafer_MEA_acute_burst_number: CCTE's Neural Acute Assay for Single-Electrode Bursts, Shafer Lab (AID 2284013)
Procedure, shortened: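 Percent change in single-electrode burst number per well, from 40-min recordings taken before and after adding compound (0.03-40 uM) to primary rat cortical neurons on MEA plates at DIV 13 or 15, 37 C.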

[6] = CCTE_Harrill_HTTr_Apoptosis_MCF7: CCTE's 6-hour Apoptosis Assessment for the High-Throughput Transcriptomics (HTTr) Platform, in MCF-7 cells cultured in DMEM + 10% fetal bovine serum, Harrill Lab (AID 2284011)
Procedure, shortened: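 MCF-7 cells in DMEM + 10% FBS exposed 6 h to chemicals over an eight-point dilution series. Caspase-3/7 activation imaged by high-content CellEvent Green staining; fitted bidirectionally versus DMSO.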

[7] = CCTE_Simmons_MITO_basal_resp_rate: CCTE's HepG2 Seahorse XF Respirometric Screening Assay at Basal Respiratory State, Simmons Lab (AID 2284001); details: actives raise or lower the signal
Procedure, shortened: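 Basal-phase OCR of HepG2 cells on a Seahorse XF96, analysed by bidirectional fit relative to DMSO vehicle; chemicals at 7 concentrations, 125 nM–100 uM final; three biological replicates; fenpyroximate and 2,4-dinitrophenol positive controls.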

[8] = CCTE_Simmons_MITO_max_resp_rate: CCTE's HepG2 Seahorse XF Respirometric Screening Assay at Maximal Respiratory State [uncoupled], Simmons Lab (AID 2284002); details: actives raise or lower the signal
Procedure, shortened: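 HepG2 oxygen consumption measured on Seahorse XF after FCCP uncoupling, following test compound injection; 7 concentrations from 125 nM to 100 uM final. Readings every 6 min over 72 min, three biological replicates; bidirectional fit versus DMSO.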

[9] = CCTE_Simmons_MITO_inhib_resp_rate: CCTE's HepG2 Seahorse XF Respirometric Screening Assay at Inhibited Respiratory State [full ETC block], Simmons Lab (AID 2284006); details: actives raise or lower the signal
Procedure, shortened: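 Test chemicals at seven final concentrations (125 nM–100 uM) in three biological replicates, with DMSO as vehicle. HepG2 oxygen consumption was then tracked on a Seahorse XF96 for 72 min through FCCP and rotenone/antimycin A phases, with the inhibited-phase rate as the endpoint.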

[10] = CCTE_Simmons_MITO_viability: CellTiter-Glo Viability Assessment for CCTE's HepG2 Seahorse XF Respirometric Screening Assay [post-hoc], Simmons Lab (AID 2284007; active = hit-call score of the fitted dose curve at least 0.9, where 1 is the maximum;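 as to AC50: cells exposed to chemical for 90 min before the ATP read; actives lower ATP signal relative to DMSO baseline meaning reduced viability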)
Procedure, shortened: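 Post-hoc viability check on the HepG2 respirometry plates: luciferase-based ATP signal measured once, after 90 min compound exposure spanning 125 nM–100 uM final. Activity was referenced to DMSO as baseline.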

SMILES: Clc1ccc(C(Cl)(Cl)Cl)cc1
- outcome [1]: inactive
- outcome [2]: inactive
- outcome [3]: inactive
- outcome [4]: inactive
- outcome [5]: inactive

SMILES: CC#Cc1cc(C)nc(Nc2ccccc2)n1
- AC50 [1]: 4.07 µM (active)
- AC50 [2]: 4.06 µM (active)
- outcome [3]: inactive
- outcome [6]: inactive
- outcome [4]: inactive
- AC50 [5]: 2.85 µM (active)

SMILES: O=C(O)C(F)(F)C(F)(F)C(F)(F)C(F)(F)C(F)(F)F
- outcome [1]: inactive
- outcome [2]: inactive
- outcome [3]: inactive
- outcome [6]: inactive
- outcome [4]: inactive
- outcome [5]: inactive

SMILES: O=C(NC(=O)c1c(F)cccc1F)Nc1cc(Cl)c(OC(F)(F)C(F)F)c(Cl)c1
- outcome [1]: inactive
- outcome [2]: inactive
- outcome [3]: inactive
- outcome [4]: inactive
- outcome [5]: inactive

SMILES: CO/C=C(/C(=O)OC)c1ccccc1COc1cccc(C(F)(F)F)n1
- AC50 [7]: 2.02 µM (active)
- AC50 [8]: 1.3 µM (active)
- AC50 [9]: 1.1 µM (active)
- outcome [10]: inactive
- AC50 [1]: 0.278 µM (active)
- AC50 [2]: 0.28 µM (active)
- outcome [3]: inactive
- AC50 [5]: 0.239 µM (active)

SMILES: CC(C)(c1ccccc1)c1ccc(O)cc1
- AC50 [7]: 19.9 µM (active)
- AC50 [8]: 37.7 µM (active)
- outcome [9]: inactive
- outcome [10]: inactive
- outcome [3]: inactive
- outcome [4]: inactive

SMILES: CCC(C)(c1ccc(O)cc1)c1ccc(O)cc1
- AC50 [7]: 16.9 µM (active)
- AC50 [8]: 25.9 µM (active)
- outcome [9]: inactive
- outcome [1]: inactive
- outcome [2]: inactive
- outcome [3]: inactive
- outcome [4]: inactive
- outcome [5]: inactive

SMILES: ClC1=C(Cl)[C@]2(Cl)[C@@H]3[C@@H](Cl)[C@H]4O[C@H]4[C@@H]3C1(Cl)C2(Cl)Cl
- AC50 [1]: 0.106 µM (active)
- AC50 [2]: 0.107 µM (active)
- outcome [3]: inactive
- outcome [4]: inactive
- AC50 [5]: 0.054 µM (active)

SMILES: CC(C)(O)C(=O)Nc1ccc([N+](=O)[O-])c(C(F)(F)F)c1
- AC50 [7]: 40.9 µM (active)
- AC50 [8]: 50 µM (active)
- outcome [9]: inactive
- outcome [10]: inactive
- outcome [3]: inactive

SMILES: C[C@]12CCC(=O)C=C1CC[C@@H]1[C@@H]2CC[C@]2(C)C(=O)CC[C@@H]12
- AC50 [7]: 38 µM (active)
- outcome [8]: inactive
- outcome [9]: inactive
- outcome [10]: inactive

SMILES: COS(=O)(=O)OC
- outcome [1]: inactive
- outcome [2]: inactive
- outcome [3]: inactive
- outcome [6]: inactive
- outcome [4]: inactive
- outcome [5]: inactive

SMILES: NS(=O)(=O)C(F)(F)C(F)(F)C(F)(F)C(F)(F)C(F)(F)C(F)(F)C(F)(F)C(F)(F)F
- AC50 [7]: 34.9 µM (active)
- outcome [8]: inactive
- outcome [9]: inactive
- outcome [10]: inactive
- outcome [3]: inactive

SMILES: N#Cc1ccc(N(CC(N)=O)CC(F)(F)F)cc1C(F)(F)F
- outcome [7]: inactive
- outcome [8]: inactive
- outcome [9]: inactive
- outcome [10]: inactive
- outcome [3]: inactive

SMILES: C[C@]12CCC(=O)C=C1CC[C@@H]1[C@@H]2CC[C@@]2(C)[C@H]1CC[C@]2(C)O
- outcome [7]: inactive
- outcome [8]: inactive
- outcome [9]: inactive
- outcome [3]: inactive
- outcome [6]: inactive
- outcome [4]: inactive

SMILES: CCCCCCCCCC[N+](C)(C)CCCCCCCCCC
- AC50 [7]: 8.58 µM (active)
- AC50 [8]: 26.4 µM (active)
- outcome [9]: inactive
- AC50 [10]: 28 µM (active)
- AC50 [1]: 2.81 µM (active)
- AC50 [2]: 2.88 µM (active)
- outcome [3]: inactive
- outcome [4]: inactive
- outcome [5]: inactive

SMILES: CCCN(CCC)N=O
- outcome [1]: inactive
- outcome [2]: inactive
- outcome [3]: inactive
- outcome [4]: inactive
- outcome [5]: inactive

SMILES: ClC1=C(Cl)[C@]2(Cl)[C@@H]3[C@H]4C[C@H]([C@@H]5O[C@H]45)[C@@H]3[C@@]1(Cl)C2(Cl)Cl
- AC50 [1]: 1.38 µM (active)
- AC50 [2]: 1.4 µM (active)
- outcome [3]: inactive
- outcome [4]: inactive
- outcome [5]: inactive

SMILES: Oc1ccc(C(c2ccc(O)cc2)(C(F)(F)F)C(F)(F)F)cc1
- AC50 [7]: 10.8 µM (active)
- AC50 [8]: 21.6 µM (active)
- outcome [9]: inactive
- AC50 [1]: 3.17 µM (active)
- AC50 [2]: 3.16 µM (active)
- outcome [3]: inactive
- outcome [6]: inactive
- outcome [5]: inactive

SMILES: CCNc1nc(NC(C)C)nc(SC)n1
- outcome [7]: inactive
- outcome [8]: inactive
- outcome [9]: inactive
- outcome [3]: inactive

SMILES: CCC(C)c1cc([N+](=O)[O-])cc([N+](=O)[O-])c1O (stereo unspecified)
- AC50 [7]: 0.329 µM (active)
- AC50 [8]: 16 µM (active)
- outcome [9]: inactive
- AC50 [10]: 2.91 µM (active)
- outcome [1]: inactive
- outcome [2]: inactive
- outcome [3]: inactive
- outcome [6]: inactive
- outcome [5]: inactive

SMILES: CCSC(=O)N(CC)C1CCCCC1
- AC50 [7]: 50 µM (active)
- outcome [8]: inactive
- outcome [9]: inactive
- outcome [10]: inactive
- AC50 [1]: 20 µM (active)
- AC50 [2]: 20 µM (active)
- outcome [3]: inactive
- outcome [6]: inactive
- outcome [4]: inactive
- outcome [5]: inactive

SMILES: ClC(Cl)=C(c1ccc(Cl)cc1)c1ccc(Cl)cc1
- outcome [1]: inactive
- outcome [2]: inactive
- outcome [3]: inactive
- outcome [6]: inactive
- outcome [4]: inactive
- outcome [5]: inactive
